# Molecular target: T1, Aspartate--tRNA(Asp/Asn) ligase (Mycobacterium tuberculosis (strain ATCC 25618 / H37Rv)) (UniProt P9WFW3)
# T1 sequence (whole entry): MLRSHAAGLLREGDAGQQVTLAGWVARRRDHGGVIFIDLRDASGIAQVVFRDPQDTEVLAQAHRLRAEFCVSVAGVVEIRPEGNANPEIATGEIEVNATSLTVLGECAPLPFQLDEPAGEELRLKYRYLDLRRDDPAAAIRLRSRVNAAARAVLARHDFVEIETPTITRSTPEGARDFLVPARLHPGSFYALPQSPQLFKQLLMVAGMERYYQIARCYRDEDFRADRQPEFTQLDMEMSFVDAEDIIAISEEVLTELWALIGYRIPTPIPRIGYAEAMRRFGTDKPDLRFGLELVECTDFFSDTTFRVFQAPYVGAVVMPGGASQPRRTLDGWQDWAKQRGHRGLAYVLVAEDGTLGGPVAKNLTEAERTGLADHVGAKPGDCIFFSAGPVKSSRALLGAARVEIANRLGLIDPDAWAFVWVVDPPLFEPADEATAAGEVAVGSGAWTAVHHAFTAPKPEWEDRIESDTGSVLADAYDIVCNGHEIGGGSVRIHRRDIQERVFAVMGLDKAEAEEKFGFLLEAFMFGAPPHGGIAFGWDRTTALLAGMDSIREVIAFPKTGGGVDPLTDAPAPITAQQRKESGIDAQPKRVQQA
# Experiment: Assay for Asp RNA synthetase-1 from Mycobacterium tuberculosis
# Format: functional
# Design: scale not given: in the data most compounds retested in dose-response had high values
# Conditions: 30 µM
row,Structure (SMILES),Percent Effect
1,CC(C)CN1CCCn2nc(CNC(=O)c3cccnc3O)cc2C1,-2.56%
2,O=C(CN1CCNCC1)N1CC[C@@H](c2ccc3ccccc3c2)[C@H](O)C1,-0.747%
3,CN1C(=O)C(c2ccccc2)CC12CCN(CCOCCO)CC2 (stereo not given),-1.23%
4,Cc1ccc2ncnc(N3CCOCC3c3c(C)nn(C)c3C)c2c1 (stereo not given),-0.356%
5,CCC(C)NC(=O)c1ccccc1-n1cnnn1 (stereo not given),-5.94%
6,CC(C)Nc1ncc(CN2C[C@@H](CN3CCC(O)CC3)[C@@H](CO)C2)cn1,-1.99%
7,O=C(c1cncc(N2CCC3(CCNCC3)CC2)n1)N1CCCC1,-3.85%
8,COc1cc(C)c(C(C)NC(=O)Nc2nnc(C)s2)cc1OC (stereo not given),-7.26%
9,CCc1cc(N2CCSCC2)n2nc(C)c(C)c2n1,4.1%
10,O=C1N(Cc2ccc(F)c(F)c2)CCCC12CCN(C1CCSCC1)C2 (stereo not given),-5.55%
11,Cc1cnn(C2CN(Cc3ccc4c(c3)OCCO4)C2)c1,2.19%
12,O=C(NCCCn1ccnc1)N1CCCC1c1ccncc1 (stereo not given),-2.68%
13,Cc1cnn(C2CCCN(C(=O)c3sccc3-n3cnnn3)C2)c1 (stereo not given),-2.01%
14,c1cn(Cc2nnc(C3CCN(c4nccs4)CC3)n2C2CC2)cn1,-3.69%
15,O=C(CCc1c[nH]cn1)N1CC[C@@H](c2ccc3ccccc3c2)[C@H](O)C1,-0.632%
16,Cc1ccccc1CSc1nc(N)cc(N2CC[C@@H](O)C2)n1,0.861%
17,N#Cc1ccc(C2CC(=O)Nc3c2cnn3C2CCCC2)cc1 (stereo not given),-5.3%
18,c1ccc(OCCN2CCCC(c3noc(C4CC4)n3)C2)cc1 (stereo not given),-0.885%
19,CCOC1CCN(C(=O)c2c(Cl)c3ccccc3n2C)CC1,-2.01%
20,Cc1cnn(Cc2cc(F)ccc2F)c1NC(=O)NC1CC1,-1.44%

row,Structure (SMILES),Percent Effect
1,Cc1ccc(C#N)c(N2CCC(c3nccn3Cc3cscn3)CC2)n1,2.26%
2,CC(=O)N1CCCN(C(=O)c2csc(-c3ccc(C)cc3C)n2)CC1,-7.84%
3,Cc1nc(C2CCCN2C(=O)CNS(C)(=O)=O)no1 (stereo not given),0.586%
4,CC(C)NC(=O)CC1COC2(CCN(Cc3cccs3)CC2)C1 (stereo not given),-0.0228%
5,Cc1ccc(C(=O)N2Cc3ccccc3C2)cc1N1CCNC1=O,-0.287%
6,Cc1cccc(NC2CCN(C(=O)Nc3cccc4[nH]ccc34)CC2)n1,-0.4%
7,CCOc1ncccc1CNC(=O)N1CCCC1c1ccncc1 (stereo not given),-0.287%
8,Cc1nccn1CCC1CCCCN1Cc1ccc(N(C)C)nc1 (stereo not given),2.17%
9,c1ccc2c(N3CCCCC3Cn3cncn3)ncnc2c1 (stereo not given),0.172%
10,Cc1oc(C(=O)O)cc1S(=O)(=O)Nc1c(F)cccc1-n1cccn1,-2.17%
11,O=C(c1ccncc1)N1C[C@@H]2CC[C@H](C1)N(C(=O)N1CCOCC1)C2,2.77%
12,CSC(C)(C)CNC(=O)NC1CCSCC1,0.103%
13,CSCCC1c2nc[nH]c2CCN1Cc1cc(Cl)ccc1O (stereo not given),0.954%
14,CC(C)(C)c1n[nH]c(C2CN(C(=O)c3cc(C4CC4)on3)CCO2)n1 (stereo not given),-2.16%
15,CC(C)c1nc2n(n1)CC(NCc1nc(-c3cccnc3)no1)CC2 (stereo not given),-2.88%
16,O=C(CCc1cc2n(n1)CCCN(C(=O)c1cccnc1)C2)NC1CC1,-2.01%
17,Cc1cnc(C)c(N2CCN(Cc3ccc(-c4cc[nH]n4)o3)CC2)n1,0.816%
18,CCc1ncnc2c1CCN(C(=O)Cc1ccccn1)CC2,-1.97%
19,OC1(CN2CCCC2)CCCN(Cc2ccc(F)cc2Cl)C1 (stereo not given),4.15%
20,COC1CCN(C(=O)c2c(Cl)c3ccccc3n2C)CC1,-5.5%

# — ChEMBL document CHEMBL3988442, “University of Dundee, Small-Polar-MMV Screening Library” (2021)
